In experiment [1] the target is Mast/stem cell growth factor receptor Kit (Homo sapiens) (UniProt P10721). The following applies: at 1 µM.
The target is the same in experiment [2]. The following applies: at 10 µM.
Experiment [3] has as its target Proto-oncogene tyrosine-protein kinase Src (Homo sapiens) (UniProt P12931). The following applies: at 1 µM.
The target is the same in experiment [4]. The following applies: at 10 µM.
Experiment [5] concerns the target T1, Eukaryotic elongation factor 2 kinase (Homo sapiens) (UniProt O00418).
T1 sequence (whole entry): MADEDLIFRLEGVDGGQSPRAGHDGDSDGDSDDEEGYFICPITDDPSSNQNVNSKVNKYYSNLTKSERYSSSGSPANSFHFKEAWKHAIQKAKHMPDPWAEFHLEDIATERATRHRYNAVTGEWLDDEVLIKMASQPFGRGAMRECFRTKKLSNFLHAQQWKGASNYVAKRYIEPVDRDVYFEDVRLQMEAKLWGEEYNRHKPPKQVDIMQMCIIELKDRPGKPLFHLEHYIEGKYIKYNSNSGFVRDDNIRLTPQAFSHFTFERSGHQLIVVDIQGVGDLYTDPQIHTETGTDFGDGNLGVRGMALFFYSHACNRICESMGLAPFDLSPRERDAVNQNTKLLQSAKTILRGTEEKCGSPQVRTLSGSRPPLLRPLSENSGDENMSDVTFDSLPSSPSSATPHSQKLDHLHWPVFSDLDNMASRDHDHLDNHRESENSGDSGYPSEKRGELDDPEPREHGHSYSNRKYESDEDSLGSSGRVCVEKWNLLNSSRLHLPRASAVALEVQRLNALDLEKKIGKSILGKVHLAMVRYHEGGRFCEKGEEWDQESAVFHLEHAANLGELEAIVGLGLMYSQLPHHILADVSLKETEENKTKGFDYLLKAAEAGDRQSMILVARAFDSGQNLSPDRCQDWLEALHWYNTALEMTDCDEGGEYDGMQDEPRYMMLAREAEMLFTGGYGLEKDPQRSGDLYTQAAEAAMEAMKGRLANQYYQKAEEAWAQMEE
The note with it: at 1 µM.

Experiment [6] has as its target T1, Eukaryotic elongation factor 2 kinase (Homo sapiens). The note with it: at 10 µM.
The target of experiment [7] is Serine/threonine-protein kinase mTOR (Homo sapiens) (UniProt P42345). The note with it: at 1 µM.
The target is the same in experiment [8]. The following applies: at 10 µM.
The target is the same in experiment [9]. The note with it: at 1 µM. This is another data set of the same source.
The target is the same in experiment [10]. The note with it: at 10 µM. The source holds these as a separate data set.
Experiment [11] deals with Ribosomal protein S6 kinase beta-1 (Homo sapiens) (UniProt P23443). The following applies: at 1 µM.
Chain of Ribosomal protein S6 kinase beta-1 (Homo sapiens) (P23443 whole entry, looked up): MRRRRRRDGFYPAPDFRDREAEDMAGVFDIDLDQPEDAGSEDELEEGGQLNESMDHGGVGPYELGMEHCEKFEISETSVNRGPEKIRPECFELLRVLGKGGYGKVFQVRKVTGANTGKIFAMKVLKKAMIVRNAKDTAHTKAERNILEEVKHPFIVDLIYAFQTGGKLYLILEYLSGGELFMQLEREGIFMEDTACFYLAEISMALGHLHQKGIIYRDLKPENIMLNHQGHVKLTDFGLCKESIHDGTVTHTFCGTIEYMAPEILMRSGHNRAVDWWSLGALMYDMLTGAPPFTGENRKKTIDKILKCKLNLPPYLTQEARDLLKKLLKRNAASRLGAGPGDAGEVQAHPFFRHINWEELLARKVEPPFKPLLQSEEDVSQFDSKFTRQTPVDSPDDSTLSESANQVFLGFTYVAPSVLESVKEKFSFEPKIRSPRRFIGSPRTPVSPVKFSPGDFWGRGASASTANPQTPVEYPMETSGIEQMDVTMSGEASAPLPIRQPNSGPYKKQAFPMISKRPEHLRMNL
The target is the same in experiment [12]. The note with it: at 10 µM.
In experiment [13] the target is Serine/threonine-protein kinase Nek6 (Homo sapiens) (UniProt Q9HC98). The note with it: at 1 µM.
Chain of Serine/threonine-protein kinase Nek6 (Homo sapiens) (Q9HC98 whole entry): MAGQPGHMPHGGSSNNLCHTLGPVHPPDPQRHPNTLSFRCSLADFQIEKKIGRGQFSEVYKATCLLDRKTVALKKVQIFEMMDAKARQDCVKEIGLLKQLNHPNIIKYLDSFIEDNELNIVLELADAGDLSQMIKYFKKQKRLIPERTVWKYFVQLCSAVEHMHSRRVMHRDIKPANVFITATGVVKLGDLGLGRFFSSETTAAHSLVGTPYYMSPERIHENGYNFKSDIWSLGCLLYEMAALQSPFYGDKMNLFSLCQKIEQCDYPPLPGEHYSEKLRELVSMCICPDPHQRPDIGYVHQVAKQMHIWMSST
Experiment [14] shares this target. The following applies: at 10 µM.
Experiment [15] concerns the target Serine/threonine-protein kinase Nek7 (Homo sapiens) (UniProt Q8TDX7). The note with it: at 1 µM.
For experiment [16] the target is unchanged. The following applies: at 10 µM.
The target in experiment [17] is T2, Serine/threonine-protein kinase NLK (Homo sapiens) (UniProt Q9UBE8).
T2 sequence (whole entry): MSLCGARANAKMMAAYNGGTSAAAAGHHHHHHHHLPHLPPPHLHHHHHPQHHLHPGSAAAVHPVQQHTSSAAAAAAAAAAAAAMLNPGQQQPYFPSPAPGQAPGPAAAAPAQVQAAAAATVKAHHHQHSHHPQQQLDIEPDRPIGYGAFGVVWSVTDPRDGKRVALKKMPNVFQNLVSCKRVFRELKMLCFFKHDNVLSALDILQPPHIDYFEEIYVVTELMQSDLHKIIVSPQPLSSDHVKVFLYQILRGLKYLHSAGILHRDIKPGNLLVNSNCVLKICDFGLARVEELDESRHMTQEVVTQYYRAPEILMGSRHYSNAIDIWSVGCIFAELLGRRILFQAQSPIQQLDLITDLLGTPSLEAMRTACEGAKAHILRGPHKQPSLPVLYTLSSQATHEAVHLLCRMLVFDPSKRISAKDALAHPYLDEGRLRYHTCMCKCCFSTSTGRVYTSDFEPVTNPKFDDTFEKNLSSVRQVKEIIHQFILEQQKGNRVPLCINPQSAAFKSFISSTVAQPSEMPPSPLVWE
The note with it: at 1 µM.

Experiment [18] addresses T2, Serine/threonine-protein kinase NLK (Homo sapiens). The following applies: at 10 µM.
The target of experiment [19] is Serine/threonine-protein kinase PAK 2 (Homo sapiens) (UniProt Q13177). The following applies: at 1 µM.
Chain of Serine/threonine-protein kinase PAK 2 (Homo sapiens) (Q13177 whole entry): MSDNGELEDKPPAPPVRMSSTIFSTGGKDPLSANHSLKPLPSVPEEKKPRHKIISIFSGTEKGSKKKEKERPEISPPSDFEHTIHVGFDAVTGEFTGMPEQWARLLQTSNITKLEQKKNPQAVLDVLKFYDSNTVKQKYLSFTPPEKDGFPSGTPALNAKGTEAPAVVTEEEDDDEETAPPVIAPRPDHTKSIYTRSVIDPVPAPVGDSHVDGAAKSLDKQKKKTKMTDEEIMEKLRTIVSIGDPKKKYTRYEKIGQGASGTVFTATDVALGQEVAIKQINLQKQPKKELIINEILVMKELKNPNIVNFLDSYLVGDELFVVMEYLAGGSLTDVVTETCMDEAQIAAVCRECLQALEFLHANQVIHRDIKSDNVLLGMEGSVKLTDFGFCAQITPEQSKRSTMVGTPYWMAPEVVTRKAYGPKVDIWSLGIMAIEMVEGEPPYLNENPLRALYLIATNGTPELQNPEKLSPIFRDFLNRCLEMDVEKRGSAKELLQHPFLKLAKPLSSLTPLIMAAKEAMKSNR
Experiment [20] shares this target. The following applies: at 10 µM.

Residual activity data for eight compounds are collected here from ChEMBL document CHEMBL2218924, “A broad activity screen in support of a chemogenomic map for kinase signalling research and drug discovery” (Biochem J, 2013).

One may read the residual activity as the signal under treatment as a percentage of the control signal.

SMILES strings stand for the structures.

Chain of Proto-oncogene tyrosine-protein kinase Src (Homo sapiens) (P12931 2-536 limits assumed): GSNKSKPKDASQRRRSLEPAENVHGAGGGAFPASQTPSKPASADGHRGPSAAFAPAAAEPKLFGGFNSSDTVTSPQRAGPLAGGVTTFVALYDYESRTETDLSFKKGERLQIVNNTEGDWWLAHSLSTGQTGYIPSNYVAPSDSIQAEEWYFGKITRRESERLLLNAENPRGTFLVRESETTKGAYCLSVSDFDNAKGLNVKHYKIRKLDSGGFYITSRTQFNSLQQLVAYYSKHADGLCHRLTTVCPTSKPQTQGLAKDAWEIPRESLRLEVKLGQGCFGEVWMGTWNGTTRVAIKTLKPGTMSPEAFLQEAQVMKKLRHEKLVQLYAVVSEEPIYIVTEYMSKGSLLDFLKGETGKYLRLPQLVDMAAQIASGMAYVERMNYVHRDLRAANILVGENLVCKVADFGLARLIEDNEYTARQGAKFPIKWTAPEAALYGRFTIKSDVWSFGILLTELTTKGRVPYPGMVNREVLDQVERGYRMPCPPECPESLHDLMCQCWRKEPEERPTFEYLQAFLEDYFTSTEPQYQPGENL
Chain of Serine/threonine-protein kinase Nek7 (Homo sapiens) (Q8TDX7 whole entry, looked up): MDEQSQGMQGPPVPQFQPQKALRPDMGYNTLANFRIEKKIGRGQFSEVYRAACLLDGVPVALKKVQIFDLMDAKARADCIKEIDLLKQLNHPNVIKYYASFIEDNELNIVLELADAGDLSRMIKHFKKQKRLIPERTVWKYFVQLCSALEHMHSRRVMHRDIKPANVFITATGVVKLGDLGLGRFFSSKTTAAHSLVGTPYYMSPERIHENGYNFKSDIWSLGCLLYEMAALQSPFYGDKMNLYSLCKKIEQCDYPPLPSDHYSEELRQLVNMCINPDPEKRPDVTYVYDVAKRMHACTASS
Chain of Mast/stem cell growth factor receptor Kit (Homo sapiens) (P10721 whole entry): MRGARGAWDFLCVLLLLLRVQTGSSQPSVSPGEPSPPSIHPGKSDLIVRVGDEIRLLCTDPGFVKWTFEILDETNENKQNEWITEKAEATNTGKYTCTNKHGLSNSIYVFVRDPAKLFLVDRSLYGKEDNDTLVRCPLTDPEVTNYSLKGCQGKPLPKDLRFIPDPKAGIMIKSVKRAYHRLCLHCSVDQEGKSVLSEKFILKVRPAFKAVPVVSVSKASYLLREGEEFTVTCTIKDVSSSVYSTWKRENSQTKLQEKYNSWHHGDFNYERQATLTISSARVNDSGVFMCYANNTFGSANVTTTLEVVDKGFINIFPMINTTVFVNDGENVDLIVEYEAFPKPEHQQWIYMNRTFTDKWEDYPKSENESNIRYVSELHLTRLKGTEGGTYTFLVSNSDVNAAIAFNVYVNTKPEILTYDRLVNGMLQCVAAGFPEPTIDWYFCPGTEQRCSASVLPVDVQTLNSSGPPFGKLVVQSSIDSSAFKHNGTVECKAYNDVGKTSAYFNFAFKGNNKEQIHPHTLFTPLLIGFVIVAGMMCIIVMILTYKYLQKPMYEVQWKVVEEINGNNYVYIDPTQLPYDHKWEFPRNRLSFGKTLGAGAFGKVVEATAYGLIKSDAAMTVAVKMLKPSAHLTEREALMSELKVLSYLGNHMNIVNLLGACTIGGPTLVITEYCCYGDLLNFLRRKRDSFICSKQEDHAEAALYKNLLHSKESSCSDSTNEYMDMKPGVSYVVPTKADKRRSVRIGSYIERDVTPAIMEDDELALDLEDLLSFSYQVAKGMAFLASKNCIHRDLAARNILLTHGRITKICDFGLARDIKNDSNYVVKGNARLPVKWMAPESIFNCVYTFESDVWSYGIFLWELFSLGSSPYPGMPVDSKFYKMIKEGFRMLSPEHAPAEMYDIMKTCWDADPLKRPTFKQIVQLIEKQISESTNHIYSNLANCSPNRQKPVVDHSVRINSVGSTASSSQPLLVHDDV

For `O=Nc1c(-c2c(O)[nH]c3ccccc23)[nH]c2ccccc12`, the residual activity in experiment [1] was 20%; in experiment [2], 2%; in [3], 35%; in experiment [4], 5%; in experiment [5], 109% (inactive); in experiment [6], 93%. The residual activity stood at 100% in experiment [7]; 98% in experiment [8]; 117% in [9]; 89% in experiment [10]; 37% in experiment [11]; 13% in [12]. In addition, the residual activity in [13] is 91% (inactive); in experiment [14], 103%; in [15], 106% (inactive); in experiment [16], 102% (inactive); in experiment [17], 82%; in [18], 67%. The residual activity worked out at 103% in experiment [19] and 54% in experiment [20].
Regarding `COc1cc2ncnc(Nc3ccc(Oc4ccccc4)cc3)c2cc1OC`, the residual activity in experiment [1] was 109%; in experiment [2], 60%; in experiment [3], 36%; in [4], 24%; in [5], 92% (inactive); in experiment [6], 132%. In addition, the residual activity in experiment [7] was found to be 90%; in experiment [8] it was 95%; in experiment [9], 80%; in [10] it was 95%; in experiment [11] it was 92%; in [12], 88%. Further, the residual activity is 97% (inactive) in experiment [13]; 118% in experiment [14]; 97% (inactive) in experiment [15]; 112% (inactive) in experiment [16]; 96% in experiment [17]; 82% in [18]. In addition, the residual activity in [19] stood at 98%; in experiment [20], 87%.
Regarding `CC#CC(=O)Nc1cc2c(Nc3ccc(F)c(Cl)c3)ncnc2cn1`, the residual activity worked out at 111% in experiment [1]; 100% in experiment [2]; 89% in experiment [3]; 92% in [4]; 108% in experiment [7]; 100% in experiment [8]. For the same compound, the residual activity in experiment [9] was 113%; in [10], 92%; in experiment [11], 96%; in [12] it was 98%; in experiment [13], 82% (inactive); in experiment [14], 91%. The residual activity in [15] was 94% (inactive); in experiment [16] it was 100% (inactive); in experiment [17], 93%; in experiment [18], 79%; in [19] it was 82%; in [20], 81%.
As for `COc1ccc(OC)c2c(=S)c3ccccc3[nH]c12`, the residual activity in experiment [1] was 93%; in experiment [2], 93%; in [3], 118%; in experiment [4] it was 93%; in experiment [7], 100%; in experiment [8], 84%. The residual activity in experiment [9] is 119%; in experiment [10] it was 76%; in experiment [11], 115%; in experiment [12] it was 86%; in [13], 97% (inactive); in [14], 91%. For the same compound, the residual activity in [15] was 103% (inactive); in experiment [16] it was 97% (inactive); in experiment [17], 85%; in experiment [18] it was 76%; in experiment [19] it was 90%; in experiment [20], 73%.
As to `Cn1cnc2cc3c(Nc4cccc(Br)c4)ncnc3cc21`, the residual activity in experiment [1] turned out to be 114%; in experiment [2] it was 92%; in experiment [3], 64%; in experiment [4], 32%; in experiment [7], 102%; in experiment [8], 105%. Further, the residual activity in [9] was 104%; in experiment [10], 97%; in experiment [11], 95%; in experiment [12], 71%; in experiment [13], 104% (inactive); in [14], 104%. The residual activity in experiment [15] was 100% (inactive); in experiment [16] it was 103% (inactive); in [17], 93%; in [18] it was 73%; in [19], 93%; in [20], 90%.
Regarding `Cc1cc(Nc2nc(-c3ccccc3)nc3ccccc23)n[nH]1`, the residual activity in experiment [1] is 23%; in experiment [2], 2%; in experiment [3], 14%; in [4], -2%; in [7], 109%; in [9] it was 128%. Besides, the residual activity is 46% in [11]; 10% in experiment [12]; 105% (inactive) in [13]; 105% in experiment [14]; 105% (inactive) in experiment [15]; 45% in experiment [20].
For the compound `N#CCCc1ccc2c(c1)-c1[nH]c3ccc([N+](=O)[O-])cc3c1CC(=O)N2`, the residual activity in experiment [3] worked out at 46%; in experiment [4], 13%; in [7], 116%; in experiment [18], 64%; in experiment [19], 62%; in experiment [20], 37%.
As to `N#Cc1cnc2cnc(NCc3cccnc3)cc2c1Nc1ccc(F)c(Cl)c1`, the residual activity in experiment [2] stood at 92%; in experiment [3], 56%; in experiment [4], 39%; in experiment [7] it was 89%; in experiment [8], 85%; in experiment [10], 96%. Besides, the residual activity in experiment [11] was 1%; in experiment [12], -1%; in [17], 93%; in [18], 89%; in experiment [19] it was 103%; in experiment [20] it was 90%.
